Values without a mark were called inactive.
Columns and labels:
Conditions in all cases: 60 µM; 5 days; temperature: 20 °C
Meloidogyne hapla J2 = assay: proportion of mobile M. hapla J2 relative to DMSO control (fraction of DMSO control); higher = more viable, less nematicidal, active = 0.7 or less
Method in brief: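 About 25 M. hapla J2 were added per 96-well well in distilled water, and compound was pinned to 60 µM final (0.6% v/v DMSO). Sealed plates were shaken at 200 rpm for 5 days at 20 °C, then 2 µL 1 M NaOH was added before microscopic mobility scoring. Mobility was divided by the mean of eight DMSO wells on the same plate, and two biological replicates were averaged.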

[1] = test system: Caenorhabditis elegans dauer (daf-2(e1370)); assay: proportion of mobile C. elegans dauer larvae relative to DMSO control (fraction of DMSO control); higher = more viable, less nematicidal, active = 0.63 or less; extreme values may be limits of the assay
Method in brief: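 Synchronized C. elegans daf-2(e1370) larvae were held at 25 °C for 48 h on MYOB plates with E. coli OP50 to form dauers, and about 20 dauers were added per 96-well well in liquid NGM. Compound was pinned to 60 µM final (0.6% v/v DMSO), and sealed plates were shaken at 200 rpm for 5 days at 20 °C. The proportion of mobile worms was scored under a dissection microscope relative to DMSO controls and averaged over two biological replicates.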

Ditylenchus dipsaci = assay: proportion of mobile D. dipsaci (mixed stage) relative to DMSO control (fraction of DMSO control); higher = more viable, less nematicidal, active = 0.86 or less; extreme values may be limits of the assay
Method in brief: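 D. dipsaci were grown on pea plants in Gamborg B-5 agar and extracted through a filter funnel into water, and about 20 worms were added per 96-well well in distilled water. Compound was pinned to 60 µM final (0.6% v/v DMSO), and sealed plates were shaken at 200 rpm for 5 days at 20 °C. After 2 µL 1 M NaOH was added, mobile worms were scored microscopically. Mobility was expressed relative to DMSO controls and averaged over two biological replicates.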

| SMILES | proportion of mobile M. hapla J2 (Meloidogyne hapla J2) | proportion of mobile C. elegans dauer larvae [1] | proportion of mobile D. dipsaci (Ditylenchus dipsaci) |
| --- | --- | --- | --- |
| COc1ccc(Cl)cc1-c1noc(-c2ccccc2)n1 | 1.02 | 1 | 1 |
| COc1cccc(NC(=O)c2ccccc2-c2nc(-c3ccc(F)cc3)no2)c1 | 0.822 | 1 | 1 |
| CCOc1cc(-c2noc(-c3ccncc3)n2)ccc1OC | 0.745 | 1 | 1 |
| CC(=O)Nc1cccc(-c2nnc(SCc3ccccc3)o2)c1 | 0.976 | 1 | 1 |
| Cc1ccc(C(=O)Nc2ccccc2-c2nc(-c3cccnc3)no2)cc1C | 0.962 | 1 | 1 |
| c1cncc(-c2noc(-c3cccc4ccccc34)n2)c1 | 1.04 | 1 | 1 |
| Cc1ccc(-c2nc(-c3ccncc3)no2)cc1Cl | 0.852 | 1 | 1 |
| O=C(CSc1nnc(-c2ccc(Cl)cc2Cl)o1)c1ccc2c(c1)OCCO2 | 0.719 | 1 | 1 |
| c1ccc(OCc2nc(-c3cccs3)no2)cc1 | 0.652 (active) | 0.0278 (active) | 1 |
| Fc1ccccc1-c1nc(-c2ccc(Cl)cc2)no1 | 0.956 | 1 | 1 |
| Cc1ccc(-c2nnc(SCC(=O)Nc3nccs3)o2)cc1 | 1.04 | 1 | 1 |
| COc1ccc(-c2noc(COc3ccc(C)c(C)c3)n2)cc1 | 0.969 | 1 | 1 |
| Cc1ccccc1-c1nc(-c2ccc(Cl)cc2)no1 | 0.841 | 1 | 1 |
| Ic1cccc(-c2nc(-c3cccnc3)no2)c1 | 1.04 | 1 | 1 |
| Clc1ccc(-c2noc(COc3ccc4c(c3)OCO4)n2)cc1 | 0.899 | 1 | 1 |
| COc1cccc(-c2noc(CSc3ccccc3)n2)c1 | 1.03 | 1 | 1 |
| O=C(CSc1nnc(-c2ccncc2)o1)Nc1ccc(Cl)cc1Cl | 0.57 (active) | 1 | 1 |
| c1ccc2cc(-c3nc(-c4ccncc4)no3)ccc2c1 | 0.994 | 1 | 1 |
| Cc1cccc(-c2nnc(SCC(=O)Nc3ccccc3C(C)C)o2)c1 | 0.892 | 1 | 1 |
| O=C(CSc1nnc(-c2ccccc2)o1)Nc1cccc(F)c1 | 0.853 | 1 | 1 |
| Cc1ccc(-c2noc(COc3ccc(C)cc3C)n2)cc1 | 1.02 | 1 | 1 |
| Cc1ccc(-c2noc(CSc3nc4ccccc4[nH]3)n2)cc1 | 1.05 | 1 | 1 |
| Cc1ccc(OCc2nc(-c3ccccn3)no2)cc1C | 1.01 | 1 | 1 |
| Cc1ccc(SC(C)c2nc(-c3ccncc3)no2)cc1 (centres undefined) | 0.861 | 0.8 | 1 |
| COc1ccc(-c2noc(-c3ccccc3C(=O)Nc3ccc(NC(C)=O)cc3)n2)cc1 | 0.923 | 1 | 1 |

| SMILES | proportion of mobile M. hapla J2 (Meloidogyne hapla J2) | proportion of mobile C. elegans dauer larvae [1] | proportion of mobile D. dipsaci (Ditylenchus dipsaci) |
| --- | --- | --- | --- |
| c1cncc(-c2noc(COc3cccc4ccccc34)n2)c1 | 0.991 | 1 | 1 |
| COc1ccc(-c2nnc(SCC(=O)c3ccccc3)o2)cc1 | 0.767 | 1 | 1 |
| COc1nc(-c2ccc(C)cc2)ccc1-c1noc(C)n1 | 0.9 | 1 | 1 |
| CCOc1ccccc1-c1nnc(SCC(=O)c2ccccc2)o1 | 1.01 | 1 | 1 |
| O=C(CSc1nnc(-c2ccccc2)o1)Nc1cc(C(F)(F)F)ccc1Cl | 1.04 | 1 | 1 |
| Fc1ccc(-c2noc(COc3cccc(Cl)c3)n2)cc1 | 0.908 | 1 | 1 |
| COc1ccc(-c2nnc(SCC(=O)Nc3ccccc3C(C)C)o2)cc1 | 0.877 | 1 | 1 |
| CCc1nc(-c2ccc(-c3ccccc3)nc2OC)no1 | 0.99 | 1 | 1 |
| Cc1cc(C)nc(SCc2nc(-c3ccccc3)no2)n1 | 1.05 | 1 | 1 |
| CCn1cc(C(=O)CSc2nnc(-c3ccccc3)o2)c2ccccc21 | 0.987 | 1 | 1 |
| Brc1ccc(-c2nc(-c3cccnc3)no2)cc1 | 0.984 | 0.552 (active) | 1 |
| O=C(CSc1nnc(-c2ccccc2)o1)Nc1cccc(Br)c1 | 1.05 | 1 | 1 |
| Cc1ccc(-c2noc(-c3cc(C)cc(C)c3)n2)cc1 | 0.719 | 1 | 1 |
| COc1cccc(-c2noc(COc3ccc(C)cc3)n2)c1 | 0.769 | 1 | 1 |
| Cc1ccc(-c2nnc(SCC(=O)NCCc3ccccc3)o2)cc1 | 1.01 | 1 | 1 |
| COc1ccc(Cl)cc1-c1nc(-c2ccccc2C)no1 | 0.852 | 1 | 1 |
| Cc1ccccc1-c1noc(-c2ccccc2OCC(N)=O)n1 | 0.993 | 1 | 1 |
| Cc1cc(NC(=O)CSc2nnc(-c3ccc(Cl)cc3Cl)o2)no1 | 0.833 | 1 | 1 |
| CC(=O)Nc1cccc(-c2nnc(SCc3ccc(F)cc3)o2)c1 | 0.959 | 1 | 1 |
| COc1cccc(-c2noc(COc3ccccc3C)n2)c1 | 0.861 | 1 | 1 |
| Cc1ccc(-c2noc(-c3ccccc3C)n2)cc1 | 1.04 | 0.562 (active) | 1 |
| Cc1ccc(Cl)cc1NC(=O)CSc1nnc(-c2ccncc2)o1 | 0.913 | 1 | 1 |
| Cc1ccc(-c2nc(-c3cccnc3)no2)cc1Cl | 1.02 | 1 | 1 |
| COc1ccccc1-c1nc(-c2ccc(Cl)cc2Cl)no1 | 1 | 1 | 1 |
| COc1ccc(-c2nnc(SCc3ccccc3C)o2)cc1 | 0.942 | 1 | 1 |

| SMILES | proportion of mobile M. hapla J2 (Meloidogyne hapla J2) | proportion of mobile C. elegans dauer larvae [1] | proportion of mobile D. dipsaci (Ditylenchus dipsaci) |
| --- | --- | --- | --- |
| Brc1ccc(CSc2nnc(-c3cccnc3)o2)cc1 | 0.911 | 1 | 1 |
| Cc1ccc(-c2nc(-c3ccccn3)no2)cc1C | 1.03 | 1 | 1 |
| Fc1cccc(-c2nc(-c3cccnc3)no2)c1 | 1.08 | 1 | 1 |
| Cc1cc(NC(=O)CSc2nnc(-c3ccccc3Cl)o2)no1 | 0.915 | 1 | 1 |
| COc1ccc(-c2noc(COc3ccc(Br)cc3)n2)cc1 | 1 | 1 | 1 |
| COc1cccc(-c2noc(-c3cccc(F)c3)n2)c1 | 1.01 | 1 | 1 |
| Cc1ccc(C(=O)CSc2nnc(-c3ccccc3)o2)cc1 | 0.968 | 1 | 1 |
| CCc1ccc(NC(=O)CSc2nnc(-c3ccc(Cl)cc3Cl)o2)cc1 | 0.785 | 1 | 1 |
| Cc1cccc(-c2noc(-c3ccc(Br)cc3)n2)c1 | 1.04 | 1 | 1 |
| c1ccc(-c2nnc(SCc3cccnc3)o2)cc1 | 0.92 | 1 | 0.75 (active) |
| O=C(CSc1nnc(-c2ccc(Cl)cc2)o1)Nc1ccccc1C(F)(F)F | 0.752 | 1 | 1 |
| COc1ccc(-c2nnc(SCC(=O)Nc3ccc(C)cc3Br)o2)cc1 | 1.01 | 1 | 1 |
| COc1cccc(-c2noc(COc3ccc(Cl)cc3)n2)c1 | 0.993 | 1 | 1 |
| COc1ccc(CC(=O)Nc2ccc(-c3noc(COc4cccc(C)c4C)n3)cc2)cc1 | 0.88 | 1 | 1 |
| CC(C)Oc1ccc(-c2nc(-c3ccncc3)no2)cc1 | 1 | 0 (active) | 0.941 |
| c1ccc(-c2noc(-c3cccs3)n2)cc1 [tioxazafen] | 0.937 | 0 (active) | 1 |
| COc1ccc(-c2nnc(SCc3c(Cl)cccc3Cl)o2)cc1 | 1 | 1 | 1 |
| CCOc1ccccc1-c1nc(-c2cccc(C)c2)no1 | 0.982 | 1 | 1 |
| COc1ccccc1-c1nnc(SCC(=O)Nc2ccc(Br)cn2)o1 | 0.908 | 1 | 1 |
| COc1ccc(-c2nnc(SCC(=O)N3CC(C)CC(C)C3)o2)cc1 (centres undefined) | 1.05 | 1 | 1 |
| CCOC(=O)c1sc(NC(=O)CSc2nnc(-c3ccc(Cl)cc3)o2)c(C(=O)OCC)c1C | 0.906 | 1 | 1 |
| Cc1ccc(-c2nnc(SCc3ccccc3F)o2)cc1 | 0.636 (active) | 1 | 1 |
| COc1cccc(-c2nnc(SCC(=O)NC3CCCCC3)o2)c1 | 0.869 | 1 | 1 |

Reference: the supplement of paper PMC11219838
